Screens as filed in PubChem BioAssay.
Coupling enz = inhibits coupling enzyme system, counter-screen for aldolase hits; AID 2472; activity change, negative = inhibition, % at 58.2 µM, hits read low; hit rate 0.67% among 290,000; coupling enzyme system counterscreen, AmpLite Red fluorescence; in the data active = activity change below about -30%
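Counterscreen lacking aldolase: glyceraldehyde-3-phosphate coupling-enzyme reagent preincubated 10 min at RT with compound (at 57.5 uM final), then substrate/coupling system with AmpLite Red added; fluorescence read at 525/598 nm after 20 min RT.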
Sfp inh = inhibitors of Bacillus subtilis Sfp phosphopantetheinyl transferase; Q9F4F7; Biochemical Sfp PPTase activity, qHTS; Potency, µM, inactives show largest response in the series, negative = inhibition, usual class: inhibitors; hit rate 3.5% among 310,000;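 note: the enzyme is Sfp with the accession as filed and its product quenches rhodamine fluorescence; potency is the fitted concentration of half-maximal effect; 0% = enzyme reaction without inhibitor and -100% = no enzyme wells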
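With Hepes-Na pH 7.6 buffer containing 10 mM MgCl2, Sfp (15 nM) modified BHQ-2-YbbR (12.5 uM) using rhodamine-CoA (5 uM). Two reads 30 minutes apart at 525/598 nm yielded each well's rate.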
Tau ThT inhib = tau fibrillization inhibition (ThT binding). hit rate 2.1% among 270,000. AID 1460. P10636. Potency, µM (top dose mostly 57.4 µM), inactives show at the highest dose activity, negative = inhibition, hits mostly inhibitors. recombinant tau K18 P301L, heparin-induced fibrillization, ThT fluorescence; note: potency is the fitted concentration of half-maximal effect; nearly all actives have a fitted effect of over 55% in size
Target sequence (P10636 561-689 P618L limits assumed): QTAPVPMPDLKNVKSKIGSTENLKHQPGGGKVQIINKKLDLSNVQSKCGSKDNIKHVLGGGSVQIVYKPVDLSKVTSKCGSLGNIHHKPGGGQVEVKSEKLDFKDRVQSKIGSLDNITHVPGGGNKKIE
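Heparin-induced fibrillization of the P301L-mutant K18 repeat-domain fragment of human tau was followed by ThT binding in quantitative high-throughput format.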
Tau fibril FP = tau fibrillization inhibition (FP). P10636. K18 P301L tau heparin fibrillization, Alexa594 FP, 6 h. Potency, µM (titrated, usually from 57.7 µM), without a hit: at the top dose activity, negative = inhibition, actives largely listed as inhibitors. hit rate 0.39% among 280,000. AID 1468; note: potency is the fitted concentration of half-maximal effect; nearly all actives have a fitted effect of over 55% in size
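Read-out: fluorescence polarization of Alexa 594-labeled tau (0.24 uM), 555 nm excitation, 632 nm emission. Mixtures held 15 uM unlabeled K18 P301L, compound and 20 uM heparin, pH 7 acetate buffer, incubated 6 hr at 37 C.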
Tau fluor counter = counter-screen for tau fibril formation inhibitors | tau K18 P301L Alexa594 fluorescence, heparin fibrillization | Potency, µM (series often up to 57.7 µM), without a hit: at the top dose activity change, negative = decrease | hit rate 0.93% among 280,000 | AID 1463; note: potency is the fitted concentration of half-maximal effect; nearly all actives have a fitted effect of over 55% in size
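Human tau K18 P301L (15 uM unlabeled, 0.24 uM Alexa 594-labeled) in 100 mM sodium acetate pH 7 with 20 uM heparin, 6 hr at 37 C. ThT 30 uM added, 1 hr ambient; Alexa 594 FP and total fluorescence read at 555/632 nm.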
An asterisk follows results filed as active; u = inconclusive; x = no result given; ! = not confirmed by another sample; [ ] = dose if it differs, or a comment. A selection: hits, their analogues and other compounds. The true share with any hit is near 5.2%. Unless noted, calls come from the whole dose curve; as a rule, active = well fitted curve in the direction sought with a large enough effect; inconclusive = small, poorly fitted or top-dose-only effect, or another doubt; inactive = no such curve, though single readings can be large; an effect the other way counts as inactive or inconclusive. Unless noted, % is set by controls: 0 for no effect and ±100 for the full control effect.

SMILES	Coupling enz	Sfp inh	Tau ThT inhib	Tau fibril FP	Tau fluor counter
Cc1ccc(C)c(N2CCN(C(=O)CCS(=O)(=O)c3cc(Br)cc4c3N(C(=O)C3CC3)CC4)CC2)c1	x	x	-10%	-5%	-19%
Clc1nssc1=Nc1ccccc1	4	20µM*	28µM*	40µM*	-23%
Cc1cc(/C=C2\C(=N)N3C(SCc4ccccc4)=NSC3=NC2=O)c(C)n1Cc1ccccc1	0	-6%	-10%	4%	-7%
CO[C@H]1COC(=O)CCC[C@@H](C)[C@H](OC)COC(=O)[C@H]2CCCN2C(=O)C/C=C\[C@@H]1C	1	-6%	-21%[11.5 µM]	0%[11.6 µM]	-19%[11.6 µM]
O=C(CSc1nnc(Cn2c(=O)sc3ccccc32)n1-c1ccccc1)N1CCOCC1	-2	56µM*	-20%	-13%	-13%
CCCCCC1CC(CC/C(C)=N/NC(N)=O)C(=O)O1 (stereo not drawn)	-1	16%	-3%	7%	-10%
Clc1ccc(-c2ccc(C=Nc3ccc(N4CCOCC4)cc3)o2)c(Cl)c1	-18	-8%	u	-1%	-1%
CCCOC(=O)c1ccc(O)c(OC)c1	2	-7%	-13%	-1%	-15%
COCCN1Cc2cc3cc(C)ccc3nc2SC1=Nc1ccc(OC)cc1	-6	20µM*	u	11%	u
O=C(Nc1cccc(F)c1)c1ccc(-c2ccccc2Cl)o1	-24	1%	1%	2%	-6%
Cc1ccc(/C=N/n2c(-c3ccncc3)n[nH]c2=S)o1	0	25µM*	1%	-5%	0%
CCn1c(=S)ccc2ccc(OC)cc21	2	13%	u	-1%	0%
CC(C)(CC(=O)O)CC(=O)Nc1ccccc1Oc1ccccc1	-2	9%	-2%	7%	-1%
CN(C)c1cc(N/N=C\c2ccccc2)nc(N(C)C)n1	-39*	-1%	u	3%	u
COc1cccc(Cn2c(=O)c(-c3cccc(C#N)c3)nc3cnc(OC)nc32)c1	-5	9%	x	x	x
COc1cc(-c2nc(S(=O)(=O)c3ccc(C)cc3)c(N(C)C)o2)cc(OC)c1OC	3	56µM*	u	5%	2%
Nc1c(C(=O)NCCN2CCOCC2)c2nc3ccccc3nc2n1-c1ccc2c(c1)OCO2	-6	-24%	u	1%	-17%
O=C(CSc1nc2ccccc2n1CCc1ccccc1)c1ccc(O)c(O)c1	0	50µM*	u	-3%	25µM*[quencher]
CCOC(=O)c1c(C)n(C)c2cc(Br)c(O)c(O)c12	-5	79µM*	u	-10%	-23%
NS(=O)(=O)c1ccc(N/N=C/c2cn(-c3ccccc3)nc2-c2cccs2)c([N+](=O)[O-])c1	-1	3%	2.5µM*	16%	u
COc1ccc(-n2c(SCC(=O)Nc3cccc(C)c3C)nc3c([nH]c4ccccc43)c2=O)cc1	x	x	5%	-3%	-10%
Cn1c(COc2ccccc2O)[n+](C)c2ccccc21	2	18%	x	x	x
N=c1n(Cc2ccccc2)c2ccccc2n1CC(O)COc1ccc(Cl)cc1Cl (stereo not drawn)	-1	18µM*	10%	-10%	-6%
CC1=CC(C)(C)Nc2ccc(OC(=O)CN3C(=O)c4ccccc4C3=O)cc21	-2	4%	u	-1%	16µM*[quencher]
COc1cc(/C=C2\N=C3CCCCCN3C2=O)ccc1O	1	9%	-16%	10%	-5%
SMILES	Coupling enz	Sfp inh	Tau ThT inhib	Tau fibril FP	Tau fluor counter
CCc1ccccc1N(C)C(=O)c1nn(C)c2c1CSc1ccccc1-2	x	x	-2%	-3%	-2%
CC1CN(c2ccc([N+](=O)[O-])c(NCCOc3ccccc3)c2)CC(C)N1 (stereo not drawn)	2	-5%	x	x	x
COc1cccc([C@H]2Nc3ccc(S(=O)(=O)Nc4cc(C)ccc4C)cc3[C@H]3C=CC[C@H]32)c1	x	x	u	4%	u
CCC(=O)OCCNc1cc(Sc2nc3ccccc3s2)c2nonc2c1[N+](=O)[O-]	-13	4µM*	7.9µM*	-12%	u
COCCOC(=O)c1c(C)nc(SCC(=O)Nc2cccc3ccccc23)c(C#N)c1-c1ccco1	-1	7.9µM*	-15%	2%	-27%
Cc1nc(Nc2cnc(/C=C/c3cc(C(=O)Nc4cccc(C(F)(F)F)c4)ccc3C)cn2)cc(N2CCNCC2)n1	-1	50µM*	x	x	x
O=C1/C(=C/c2c[nH]c3ccccc23)CCC/C1=C\c1c[nH]c2ccccc12	-8	50µM*	u	8%	7.9µM*[quencher]
COc1cccc(N2C(=O)CC(Nc3ccc(N4CCOCC4)cc3)C2=O)c1 (stereo not drawn)	-8	u	14µM*	1%	-25%
CCN(CC)CCCN1C=C2C(=O)C(C)(OC(=O)CCc3ccccc3)C(=O)C=C2C=C1c1ccc(C#N)cc1 (stereo not drawn)	1	4%	13µM*!	u	u
COc1ccc2cc(CNc3ccc(C)cc3)c(=O)n(CC(=O)Nc3ccc(OC)c(Cl)c3)c2c1	x	x	3%	u	u
Clc1cccc(-c2ccc(C=Nc3ccc(N4CCOCC4)cc3)o2)c1Cl	-16	u	13µM*	-24%	u
Cc1ccc(NC(=O)[C@@H](c2ccccc2)N2Cc3ccccc3C2=O)cc1F	x	x	1%	-18%	-21%
Cc1csc(NC(=O)CSc2nsc(SCC(=O)Nc3nc(C)cs3)c2C#N)n1	2	4%	4µM*	-12%	10µM*[quencher]
CCn1ccc2c(OCC(=O)Nc3ccc(OC)cc3OC)cccc2c1=O	x	x	-5%	2%	2%
COCCCNC(=O)CC(=O)N/N=C\c1ccc(SC)cc1	-70*	9%	10%	0%[2.34 µM]	5%[2.34 µM]
COC(=O)C(C)Oc1ccc2c(c1)O/C(=C\c1ccco1)C2=O (stereo not drawn)	1	u	x	x	x
CCOC(=O)c1sc(C)c2c1NC(c1ccc(N(C)C)cc1)NC2=O (stereo not drawn)	0	3%	-13%	-2%	-11%
Cc1nn(-c2ccccc2)c2sc(C(=O)Nc3cccc(Br)c3)cc12	x	x	u	7.9µM*	u
Cc1cc(C)cc(OCC(=O)Nc2ccc(CN3CCCCC3)cc2)c1	2	-11%	-1%	-2%	-8%
